± gives the standard deviation. Whole data set: some 5,500 sequences, median “pre-steady-state target cleavage rate” near 0.1, cut for the highest 2% near 0.64. This excerpt belongs to a sample that is enriched for the highest values.
What follows are sequences tested on MIWI (PIWIL1) piRISC loaded with piRNA #2 (30 nt) (assay: pre-steady-state target cleavage rate (min^-1); MIWI and MILI are mouse PIWI proteins and EfPiwi is from a freshwater sponge; tags in brackets are library labels; higher = faster piRNA-guided slicing of the target). Conditions: guide: piRNA #2 5'p-UUAGGUAACCCAGUAGAUCCAGAGGAAUUC; auxiliary factor: 500 nM mouse GTSF1.
Procedure, shortened: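 Cleave-'n-Seq: a transcribed, DNA-blocked target RNA library (0.1 nM) was mixed with 1 nM active affinity-purified piRISC carrying one synthetic guide, with or without 500 nM GTSF1 partner protein, in HEPES–potassium acetate buffer at 33 °C for 0–8 or 0–960 min. Uncleaved targets were sequenced and normalised to depth and to weakly complementary targets. Three trials were pooled, and k3 was capped at 0.0001 min^-1. The pre-steady-state cleavage rate came from a burst-and-steady-state fit.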

| Sequence | pre-steady-state target cleavage rate |
| --- | --- |
| CUUAACCUCUGGAUCUAGUGGGUUACCAAA | 0.0597 ± 0.0073 |
| CAAUUCCUCUGGAUCUACUGGGAUACCUUA | 0.219 ± 0.046 |
| CUAUACCUCUGGAUCUACUGGGUUACCUAA | 0.544 ± 0.084 |
| CUUAAGCUCCUGGAUCUACUGGGUUACCUAA | 0.181 ± 0.021 |
| CAAUUCCAUCUGGAUCUACUGGGUUACCUAA | 0.568 ± 0.064 |
| CAAUUCCUCAGGAUCUUCUGGGUUACCUAA | 0.485 ± 0.058 |
| GAAUUCCUCUGGAUAUACUGGGUUACCUAA | 0.551 ± 0.038 |
| CAAUUCCUCUGGUUCUACUGGGUUACCUUA | 0.475 ± 0.066 |
| CUUUUCCUCUGGAUCUUCUGGGAUACCUAA | 0.146 ± 0.022 |
| CUAUUCCUCUCGAUCUUCUGGGUUACCUAA | 0.803 ± 0.07 |
| CAAUUCCUCUGGAUCUUCUGGGUUACCUAA | 0.49 ± 0.065 |
| CUUAACCUCUGGAUCUACUGAGUUACCUAA | 0.646 ± 0.047 |
| GAAUUCCUCUGCAUCUACUGGGUUACCUAA | 0.421 ± 0.051 |
| GAAUACCUCUGGAUCUACUGCGUUACCUAA | 0.456 ± 0.04 |
| CAAUUCCUCCGGAUCUACUGGGUUACCUAA | 0.677 ± 0.096 |
| CAAUUCCUCUGGUUCUACUGGGUUACGUAA | 0.688 ± 0.045 |
| CUUUUCCUCUCGAUCUACUGGGUUACCUUA | 0.539 ± 0.05 |
| CUUAACCUCUGGUUCUACUGCGUUACCUAA | 0.754 ± 0.077 |
| GAAUUCCUCUGGAUCUACUCGGUUACGUAA | 0.155 ± 0.021 |
| CAAUUCCUCUGGAUUCUACUGGGUUACCUAA | 0.473 ± 0.059 |
| CUUUUCCUCUGGAUCUACUGGGUUACCAUA | 0.437 ± 0.048 |
| CAAUUCCUCUCGAUCUACUGGGUUACCAAA | 0.904 ± 0.073 |
| CAAUUCCUCUGGAUCUACUCGGUUUCCUAA | 0.0763 ± 0.028 |
| CAAUUCCUCAGGUUCUACUGGGUUACCUAA | 0.709 ± 0.054 |
| CUUAAGGAGUAGAUCUACUGGGUUACCUAA | 0.00567 ± 0.0048 |

| Sequence | pre-steady-state target cleavage rate |
| --- | --- |
| CUUAAGGUAUGGAUCUACUGGGUUACCUAA | 0.323 ± 0.035 |
| CAAUUCCACUGGAUCUACUGCGUUACCUAA | 0.468 ± 0.067 |
| GAAUUCCUCCUGGAUCUACUGGGUUACCUAA | 0.445 ± 0.047 |
| CUUAUCCUCUGGAACUACUGGGUUACCUUA | 0.254 ± 0.03 |
| CAAUUCCUCACGAUCUACUGGGUUACCUAA | 0.784 ± 0.05 |
| CAAUUCCUCUGGAACUACUGGGUUACCAAA | 0.289 ± 0.055 |
| GAAUUCCUCUGGAUCUACUGAGUUACCUAA | 0.67 ± 0.046 |
| CAAUUCCUGUGGAUCUACUGGGUUACGUAA | 0.428 ± 0.075 |
| CAAUACCUCUGGUUCUACUGGGUUACCUAA | 0.909 ± 0.066 |
| CAAUUCCUCUGGAUCUACUGGAGUUACCUAA | 0.00382 ± 0.0035 |
| CUUAAGGUCUGGAUCUACUGGGUUAGCCUAA | 0.185 ± 0.025 |
| CAAUUCCUCUGGAUCUACUGGUGUUACCUAA | 0.0066 ± 0.0037 |
| CUUAAGCUCUGCAUCUACUGGGUUAGCUAA | 0.182 ± 0.027 |
| CUUAACCUCUGGUUCUACUGGGUUACCUAA | 0.479 ± 0.042 |
| CUUAUCCUCUGGAUUACUGGGUUACCUAA | 0.481 ± 0.04 |
| CUAUUCCUCUCGAUCUACUCGGUUACCUAA | 0.196 ± 0.017 |
| GAAUUCCUCUGGAUCUACUGGCAUACCUAA | 0.00471 ± 0.003 |
| CUAUUCCUCUGGAUCUACUGGGUUACCAUA | 0.413 ± 0.054 |
| CAAUUCCUCUGGCUCUACUGGGUUACCUAA | 0.66 ± 0.04 |
| CAAUUCCACUGGAUCUACUGGGUUAGCUAA | 0.223 ± 0.076 |
| GAAUUCCACUGGAUCUACUGGGUUACGUAA | 0.803 ± 0.043 |
| CUAUUCCUCUGCUUCUACUGGGUUACCUAA | 0.516 ± 0.04 |
| GAAUUCCUCUGGAUCUACUGGGUUUGGUAA | 0.244 ± 0.061 |
| GAAUUCCUCUCGAUCUACUGCGUUACCUAA | 0.691 ± 0.063 |
| CAAUUCCUCUGGAUCUAGACCCAAUGGAUA [g14:g29:cont:t1A] | < 0.0001 |

| Sequence | pre-steady-state target cleavage rate |
| --- | --- |
| CAAUUCCUCUGGUUCUACUCGGUUACCUAA | 0.167 ± 0.014 |
| CAAUUCCUCUGGAUCUACUGGGUUACCUGA | 0.328 ± 0.086 |
| CUUAAGGAGACCUAGUUCUGGGAUACCUAA | < 0.0001 |
| CUAUUCCUCUCGAUGUACUGGGUUACCUAA | 0.636 ± 0.045 |
| CUUUUCCUCUGGAUCUACUGCGUUACCUAA | 0.527 ± 0.057 |
| CUUAUCCUCUGGAUCUACUGCGUUACCUAA | 0.498 ± 0.055 |
| CAAUUCCUCUGGAUCUACUGGGUAACCUAA | 0.263 ± 0.049 |
| CUUUUCCUCUGCAUCUACUGGGAUACCUAA | 0.128 ± 0.018 |
| GAAUUGCUCAGGAUCUACUGGGUUACCUAA | 0.168 ± 0.037 |
| GAUUUCCUCUCGAUCUACUGGGUUACCUAA | 0.66 ± 0.067 |
| CAAUACGUCUGGAUCUACUGGGUUACCUAA | 0.494 ± 0.053 |
| CUUUUCCACUCGAUCUACUGGGUUACCUAA | 0.547 ± 0.033 |
| CUAUUCCUCACGAUCUACUGGGUUACCUAA | 0.659 ± 0.042 |
| CUUAACCUCUGGAUCAACUCGGUUACCUAA | 0.0679 ± 0.013 |
| CUUUACCUCUGGUUCUACUGGGUUACCUAA | 0.514 ± 0.043 |
| CUUUUCCUCUGGAUCUACUGGUUACCUAA | 0.0817 ± 0.016 |
| CUAUUCCACUGGAUCUACUCGGUUACCUAA | 0.0817 ± 0.018 |
| CUUAAGGUCUGGAUCUACAGGGUUACCUUA | 0.0564 ± 0.011 |
| CUUAACCUCUGGAUCUACUGGUUACCUAA | 0.0564 ± 0.012 |
| CUUAAGGACUGGAUCUACUGGGUCUACCUAA | 0.0638 ± 0.033 |
| GAAUUCCUCUCGAUCUACUGGGUUAGCUAA | 0.237 ± 0.052 |
| CUAUUCCUCUGGAUGUACUGGGUUACCUAA | 0.533 ± 0.041 |
| CUAUUCCUCUUGGAUCUACUGGGUUACCUAA | 0.433 ± 0.046 |
| CAAUUCCUCUCGAUCUACUGGGUUACGUAA | 0.885 ± 0.061 |
| CUUAUCCUCUGGAUCUUCUGGGUUACGUAA | 0.45 ± 0.055 |

| Sequence | pre-steady-state target cleavage rate |
| --- | --- |
| CAAUUCCUCUGGCAUCUACUGGGUUACCUAA | 0.636 ± 0.17 |
| GAAUUCGUCUGGAUCUACUGGGUUAGCUAA | 0.293 ± 0.068 |
| CAAUUCCUCUGGAUCUCCUGGGUUACCUAA | 0.231 ± 0.051 |
| GAAUUCCUCUUGGAUCUACUGGGUUACCUAA | 0.402 ± 0.042 |
| CUAUACCUCUGCAUCUACUGGGUUACCUAA | 0.439 ± 0.042 |
| CUUUUCCUCAGGAUCUACUGGGUUAGCUAA | 0.133 ± 0.041 |
| GAAUUCCUCUUGAUCUACUGGGUUACCUAA | 0.74 ± 0.037 |
| CAAUUCCUCUCGAUCUACUGGGUUACCUAA | 0.822 ± 0.063 |
| CUUAUCCUCUGGAUCUUCUGGGAUACCUAA | 0.144 ± 0.025 |
| CAAUUCCUCUGCAUCUACUGGGUUACCUAA | 0.57 ± 0.049 |
| CAAUUCCUCUGGAUCUACUGAGGUUACCUAA | 0.00648 ± 0.0048 |
| CAAUUCCUCUCCUUCUACUGGGUUACCUAA | 0.613 ± 0.058 |
| CUUUACCUCUGGAUCUACUCGGUUACCUAA | 0.0688 ± 0.0087 |
| CUUAAGGACUGGAUCUACUGGGUUAACUAA | 0.116 ± 0.042 |
| CUUAAGGACAGGUUCUACUGGGUUACCUAA | 0.0257 ± 0.017 |
| CAAUACCUCUCGAUCUACUGGGUUACCUAA | 0.625 ± 0.056 |
| CUUAACCUGCUGGAUCUACUGGGUUACCUAA | 0.356 ± 0.036 |
| GAAUACCUCAGGAUCUACUGGGUUACCUAA | 0.421 ± 0.043 |
| CUUAACCUCUCGAUCUACUGGGUUACGUAA | 0.551 ± 0.037 |
| CUUUACCUCUGGAUCUACUGGGUUUCCUAA | 0.167 ± 0.029 |
| CAAUUCCACUCGAUCUACUGGGUUACCUAA | 0.798 ± 0.047 |
| CUAUAUCCUCUGGAUCUACUGGGUUACCUAA | 0.352 ± 0.071 |
| CUUUUCCUCUGGAUCUACUGGGUUACCAUAA | 0.422 ± 0.047 |
| CUAUGCCUCUGGAUCUACUGGGUUACCUAA | 0.275 ± 0.037 |
| CUUAACCUCUGGAUCUUCAGGGUUACCUAA | 0.112 ± 0.014 |

| Sequence | pre-steady-state target cleavage rate |
| --- | --- |
| GAAUUGCUCUGGAUCUACUGGCUUACCUAA | 0.0382 ± 0.014 |
| GAAUUCCUCUCGAUCUACUGGGUUACCAAA | 0.564 ± 0.067 |
| GAAUUCCUCUGGAUUACUGGGUUACCUAA | 0.413 ± 0.04 |
| CUUAACCUCUGGAUCUACUCGGUUACCUUA | 0.052 ± 0.011 |
| CAAUUCGACUGGAUCUACUGGGUUACCUAA | 0.357 ± 0.05 |
| CUAUUCCUCUGGAUAUACUGGGUUACCUAA | 0.772 ± 0.057 |
| CUAUUCCUCUGGCAUCUACUGGGUUACCUAA | 0.399 ± 0.1 |
| CUUAAGGAGACCUUCUACUGGGUUACGUAA | 0.00451 ± 0.0027 |
| CUUUUCCUCUUGGAUCUACUGGGUUACCUAA | 0.346 ± 0.033 |
| CUUAAGGUCUGGAUCUUCUGGGUUACCAAA | 0.0379 ± 0.015 |
| CUUUUCCUCUGGAACUAGUGGGUUACCUAA | 0.204 ± 0.025 |
| GAAUUCCACUGGAUCUACUGGGUUAGCUAA | 0.668 ± 0.12 |
| CUAUUCCUCUGGUUCUACUGGGUUACCUAA | 0.711 ± 0.043 |
| GAAUUCCUCAGGUUCUACUGGGUUACCUAA | 0.539 ± 0.049 |
| CAAUUCCUCAGGAUCUACUGGGUUACGUAA | 0.594 ± 0.058 |
| CUUAAGGUCUGGAUCUACUCGGUUACCUAA | 0.0416 ± 0.02 |
| CUAUUCCUCAGGUUCUACUGGGUUACCUAA | 0.584 ± 0.05 |
| GAAUUCCUCUCCUUCUACUGGGUUACCUAA | 0.781 ± 0.06 |
| CUUAAGGAGUGGAUCUACUGGGUUACCGAA | 0.0437 ± 0.018 |
| CUUAAGGAGAGGUUCUACUGGGUUUCCUAA | 0.00421 ± 0.0042 |
| CUUAACCUCUGGAUCUACAGGGUUAGCUAA | 0.0376 ± 0.0069 |
| CUUAAGGUGAGGAUCUACUGGGUUACCUAA | 0.0307 ± 0.01 |
| CUUAACCUCUGAAUCUACUGGGUUACCUAA | 0.158 ± 0.019 |
| GAAUUCCUCUGCAACUACUGGGUUACCUAA | 0.413 ± 0.048 |

Source: the supplement of paper PMC10338343
